Data: PubChem BioAssay (NCATS)
Records with an inconclusive call do not appear. Activity calls are given as the source filed them. Unless noted, calls come from the whole dose curve; as a rule, active = well fitted curve in either direction with a large enough effect (not every such curve was filed as active); inconclusive = small, poorly fitted or top-dose-only effect, or another doubt; inactive = flat fitted curve, though single readings scatter.

Tests used:
[1] = molecular target: Mitogen-activated protein kinase 10 (Mus musculus) (UniProt Q61831); assay: JNK3 AlphaScreen Assay (AID 530);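 note: kinase came from lysate of stimulated human HepG2 cells; signal reports phosphorylation of biotinylated GST-cJun 1-79 at Ser73 with 10 µM ATP; series mostly up to about 57 µM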
Summary of the method: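 Pre-activated (IL-1β/TNFα) JNK3 in HepG2 lysates phosphorylates biotin-GST-cJun(1-79), 10 uM ATP; anti-phospho-cJun(Ser73) AlphaScreen read at room temperature, pH 7.6 Tris buffer. Compounds pre-incubated 15 min as titrations.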

[2] = molecular target: 3',5'-cyclic-AMP phosphodiesterase 4B (Homo sapiens) (UniProt Q07343); assay: qHTS Assay for Inhibitors of PDE-IV (AID 607; active = well fitted activation curve with a large enough effect in the main read-out, with a control signal flat, not every such curve was filed as active)
Summary of the method: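 The readout is membrane depolarisation from a cAMP-sensing CNG channel, detected with a potential dye at ex 535/em 590. Cells were HEK293-derived (endogenous PDE-IV) at 1000 cells/well, titrated up to 22.9 uM final.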

Sequence of 3',5'-cyclic-AMP phosphodiesterase 4B (Homo sapiens) (Q07343 whole entry, looked up): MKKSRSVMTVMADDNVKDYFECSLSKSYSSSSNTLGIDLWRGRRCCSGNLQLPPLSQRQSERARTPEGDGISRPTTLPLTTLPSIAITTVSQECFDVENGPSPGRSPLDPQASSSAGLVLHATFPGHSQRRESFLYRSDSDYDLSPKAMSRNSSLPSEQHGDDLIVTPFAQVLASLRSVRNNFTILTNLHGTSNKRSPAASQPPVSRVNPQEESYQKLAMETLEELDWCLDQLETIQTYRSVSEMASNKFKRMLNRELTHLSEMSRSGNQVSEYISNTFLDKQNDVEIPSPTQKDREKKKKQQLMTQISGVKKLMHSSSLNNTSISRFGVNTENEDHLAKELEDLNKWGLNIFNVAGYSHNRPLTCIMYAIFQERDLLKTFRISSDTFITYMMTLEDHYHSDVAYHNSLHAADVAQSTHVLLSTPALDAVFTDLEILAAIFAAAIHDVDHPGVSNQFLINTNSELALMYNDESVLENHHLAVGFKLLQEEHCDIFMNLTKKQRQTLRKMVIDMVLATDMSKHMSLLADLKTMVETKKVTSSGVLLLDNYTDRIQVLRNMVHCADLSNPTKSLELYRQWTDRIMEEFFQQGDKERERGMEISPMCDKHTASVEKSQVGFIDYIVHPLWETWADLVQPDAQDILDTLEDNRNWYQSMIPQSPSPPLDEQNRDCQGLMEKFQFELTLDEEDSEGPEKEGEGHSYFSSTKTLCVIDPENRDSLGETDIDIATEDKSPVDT

Structure (SMILES): COC(=O)[C@@]1(Cc2ccc(OC)cc2)[C@H]2c3cc(C(=O)N4CCCC4)n(Cc4ccc(O)c(OC)c4)c3C[C@H]2CN1C(=O)c1ccccc1
- outcome [1]: inactive
- outcome [2]: inactive

Structure (SMILES): COC(=O)Cn1c(C(=O)N2CCCC2)cc2c1C[C@H]1CN(C(=O)c3ccccc3)[C@@](Cc3ccccc3)(C(=O)OC)[C@@H]21
- outcome [1]: inactive

Structure (SMILES): CCC[C@@H]1C[C@@]1(CCC)C(NP(=O)(c1ccccc1)c1ccccc1)c1ccc(Cl)cc1 (some centres undefined)
- outcome [1]: inactive

Structure (SMILES): COC(=O)[C@@]1(Cc2ccc(OC)cc2)[C@H]2c3cc(C(=O)N(C)C)n(Cc4c(CO)[nH]cc(C)c4=O)c3C[C@H]2CN1C(=O)c1ccccc1
- outcome [1]: inactive
- outcome [2]: inactive

Structure (SMILES): Cc1ccc(CNC(=O)[C@H](C)[C@@H]2C[C@@]2(C)[C@@H](NC(=O)OCc2ccccc2)c2ccccc2)c(F)c1F
- outcome [1]: inactive
- outcome [2]: inactive

Structure (SMILES): CCCC[C@@H]1C[C@H]1C(NC(=O)c1ccco1)c1ccccc1C(F)(F)F (some centres undefined)
- outcome [1]: inactive

Structure (SMILES): COC(=O)[C@@]1(Cc2ccc(OC)cc2)[C@H]2c3cc(C(=O)N(C)C)n(C[C@H](O)CO)c3C[C@H]2CN1C(=O)c1ccccc1
- outcome [1]: inactive
- outcome [2]: inactive

Structure (SMILES): COC(=O)[C@@H]1C[C@H]1[C@@H](N)c1ccccc1
- outcome [1]: inactive
- outcome [2]: inactive

Structure (SMILES): COc1ccc(CNC(=O)[C@H](C)[C@H]2C[C@]2(C)[C@H](NC(=O)OCc2ccccc2)c2ccccc2)cc1OC
- outcome [1]: inactive
- outcome [2]: inactive

Structure (SMILES): COC(=O)[C@@]1(Cc2ccc(OC)cc2)[C@H]2c3cc(C(=O)N4CCCC4)n(CCN4CCOCC4)c3C[C@H]2CN1C(=O)c1ccccc1
- outcome [1]: inactive
- outcome [2]: inactive

Structure (SMILES): COC(=O)[C@@]1(Cc2ccccc2)[C@H]2c3cc(C(=O)N(C)C)n(Cc4ccc(OC)c(OC)c4)c3C[C@H]2CN1C(=O)c1ccccc1
- outcome [1]: inactive
- outcome [2]: inactive

Structure (SMILES): CC1=C(C(=O)OCc2ccccc2)C(c2ccc(C3CCCCC3)cc2)NC(=O)N1CCCCCC(=O)O (centres undefined)
- outcome [1]: inactive

Structure (SMILES): COC(=O)[C@@]1(Cc2ccccc2)[C@H]2c3cc(C(=O)N(C)C)n(C[C@H](O)CO)c3C[C@H]2CN1C(=O)c1ccccc1
- outcome [1]: inactive
- outcome [2]: inactive

Structure (SMILES): C[C@@H](C(=O)N[C@@H](CO)Cc1ccccc1)[C@@H]1C[C@@]1(C)[C@@H](NC(=O)OCc1ccccc1)c1ccccc1
- outcome [1]: inactive
- outcome [2]: inactive

Structure (SMILES): COCCn1c(C(=O)N(C)C)cc2c1C[C@H]1CN(C(=O)c3ccccc3)[C@@](Cc3ccc(F)cc3)(C(=O)OC)[C@@H]21
- outcome [1]: inactive

Structure (SMILES): COC(=O)[C@@]1(Cc2ccc(F)cc2)[C@H]2c3cc(C(=O)N(C)C)n(Cc4ccccn4)c3C[C@H]2CN1C(=O)c1ccccc1
- outcome [1]: inactive
- outcome [2]: inactive

Structure (SMILES): O=C(N[C@@H](c1ccccc1)[C@@H]1C[C@H]1C(=O)NCc1ccccc1)OCc1ccccc1
- outcome [1]: inactive
- outcome [2]: inactive

Structure (SMILES): COC(=O)[C@@]1(Cc2ccccc2)[C@H]2c3cc(C(=O)N(C)C)n(Cc4ccc(O)c(OC)c4)c3C[C@H]2CN1C(=O)c1ccccc1
- outcome [1]: inactive
- outcome [2]: inactive

Structure (SMILES): COC(=O)[C@@]1(Cc2ccc(F)cc2)[C@H]2c3cc(C(=O)N(C)C)n(Cc4ccsc4Br)c3C[C@H]2CN1C(=O)c1ccccc1
- outcome [1]: inactive
- outcome [2]: inactive

Structure (SMILES): COC(=O)[C@@]1(Cc2ccc(OC)cc2)[C@H]2c3cc(C(=O)N4CCCC4)n(CCF)c3C[C@H]2CN1C(=O)c1ccccc1
- outcome [1]: inactive
- outcome [2]: inactive

Structure (SMILES): COC(=O)[C@@]1(Cc2ccc(OC)cc2)[C@H]2c3cc(C(=O)N4CCCC4)n(Cc4ccsc4Br)c3C[C@H]2CN1C(=O)c1ccccc1
- outcome [1]: inactive
- outcome [2]: inactive

Structure (SMILES): COC(=O)[C@@]1(Cc2ccc(F)cc2)[C@H]2c3cc(C(=O)N(C)C)n(Cc4cc(C)n(C)n4)c3C[C@H]2CN1C(=O)c1ccccc1
- outcome [1]: inactive
- outcome [2]: inactive

Structure (SMILES): O=C(NCc1ccccn1)[C@@H]1C[C@H]1[C@@H](NP(=O)(c1ccccc1)c1ccccc1)c1ccccc1
- outcome [1]: inactive
- outcome [2]: inactive

Structure (SMILES): C[C@@H](C(=O)Nc1ccc2ccccc2c1)[C@@H]1C[C@@]1(C)[C@@H](NC(=O)c1cccnc1)c1ccccc1
- outcome [1]: inactive
- outcome [2]: inactive

Structure (SMILES): CC(=O)OCC1C2CC[C@H]3C(OCc4ccc(F)cc4C(F)(F)F)OC[C@]4(C)[C@H]3C2=C(CN4C(=O)OC(C)(C)C)[C@H](C)C1COC(C)=O (some centres undefined)
- outcome [1]: inactive
- outcome [2]: inactive

Structure (SMILES): COC(=O)[C@@]1(Cc2ccc(OC)cc2)[C@H]2c3cc(C(=O)N(C)C)n(Cc4ccc(C(F)(F)F)nc4)c3C[C@H]2CN1C(=O)c1ccccc1
- outcome [1]: inactive
- outcome [2]: inactive

Structure (SMILES): O=C(NCC1CC1)[C@@H]1C[C@H]1[C@@H](NP(=O)(c1ccccc1)c1ccccc1)c1ccccc1
- outcome [1]: inactive
- outcome [2]: inactive
